# From PubChem BioAssay (NCATS)
# Several values for one entry are separate records, joined by “and”; a condition that tells them apart may be missing. Identical values can stand only once. Results filed as inconclusive are left out. Activity calls are given as the source filed them. Unless noted, calls follow the shape of the dose curve; as a rule, active = well fitted curve in the direction sought with a large enough effect; inconclusive = small, poorly fitted or top-dose-only effect, or another doubt; inactive = no such curve, though single readings can be large; an effect the other way counts as inactive or inconclusive.
# Tested on: not listed separately
# Assay: Primary qHTS for inhibitors of nuclear receptor binding SET domain protein 2 (NSD2) in an RCH-ACV wild type WT cells (2C) (AID 1645877); also: nearly all actives have a fitted effect of over 70% in size; also: potency is read from the fitted curve at half-maximal effect; as to activity change, negative = cell killing: % is scaled to controls: 0 for no effect and ±100 for the full control effect
# Settings: RCH-ACV (leukaemia line) NSD2 WT (2C) viability, CellTiter-Glo, 72 h; series mostly up to 44.9 µM; activity change, negative = cell killing: at the top concentration
SMILES,Potency,"activity change, negative = cell killing",outcome
C[C@H](CCC(=O)O)C[C@H](C)C[C@H](C)C(=O)/C=C(\O)[C@H](C)C[C@H](C)C/C=C/[C@@H](C)[C@@H](O)[C@@H](C)[C@@H](O)C[C@@H]1CC[C@@](C)([C@H]2CC[C@@](C)([C@@H](C)O)O2)O1,4.47 µM (active),,
CN(C)c1cc2c(cc1Sc1nc3c(N)nccc3n1CCNCC(C)(C)C)OCO2,365 nM (active) and 742 nM (active),,
C[C@H]1C/C=C/[C@H]2[C@@H]3O[C@]3(C)[C@@H](C)[C@H]3[C@H](Cc4ccccc4)NC(=O)[C@]32OC(=O)O/C=C/[C@@](C)(O)C1=O,0.502 µM (active),,
N#CC(O[C@@H]1O[C@H](CO)[C@@H](O)[C@H](O)[C@H]1O)c1ccccc1 (stereo partly drawn),,-7.95% (inactive),
CC(=O)O[C@H]1CN2CCC1CC2,,,inactive
CC1=CC(=O)[C@@H](O)[C@]2(C)C3[C@@H](O)[C@@H]4OC(=O)[C@@H]([C@H]4C)[C@]3(C)C(=O)C[C@@H]12 (stereo partly drawn),2.26 µM (active),,
N#Cc1cn([C@@H]2O[C@H](CO)[C@H](O)[C@@H]2O)c2ncnc(N)c12,0.0073 µM (active),,

# Target: Catechol O-methyltransferase (Homo sapiens) (UniProt P21964)
# Assay: Confirmatory Screen for Target Class Profiling of Small Molecule Inhibitors of Methyltransferases (AID 1745852; calls by dose curve; also: potency is read from the fitted curve at half-maximal effect; as to activity change, negative = inhibition: % is scaled to controls: 0 for no effect and ±100 for the full control effect)
# Settings: MTase-Glo luminescence, SAH detection, recombinant enzyme; measured here: COMT max response; stronger effect = lower value
# Sequence of Catechol O-methyltransferase (Homo sapiens) (P21964 whole entry, looked up): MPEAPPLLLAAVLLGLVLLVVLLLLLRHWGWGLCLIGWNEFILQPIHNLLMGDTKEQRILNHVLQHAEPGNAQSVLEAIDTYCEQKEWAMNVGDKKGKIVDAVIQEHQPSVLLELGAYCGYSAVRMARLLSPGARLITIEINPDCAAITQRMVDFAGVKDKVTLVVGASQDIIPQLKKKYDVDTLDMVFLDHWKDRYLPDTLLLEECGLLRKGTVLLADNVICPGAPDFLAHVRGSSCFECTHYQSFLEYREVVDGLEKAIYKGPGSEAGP
row,SMILES,activity [%]
1,C[C@H]1O[C@@H](O[C@H]2CC[C@]3(CO)C4CC[C@]5(C)[C@@H](C6=CC(=O)OC6)CC[C@]5(O)[C@@H]4CC[C@H]3C2)[C@H](O)[C@H](O)[C@@H]1O[C@@H]1O[C@H](CO)[C@@H](O)[C@H](O)[C@H]1O (stereo partly drawn),-90
2,CN(C)c1cc2c(cc1Sc1nc3c(N)nccc3n1CCNCC(C)(C)C)OCO2,-13.6
3,N#Cc1cn([C@@H]2O[C@H](CO)[C@H](O)[C@@H]2O)c2ncnc(N)c12,-98.2

# Target: Guanidinoacetate N-methyltransferase (Homo sapiens) (UniProt Q14353)
# Assay: as above
# Settings: MTase-Glo luminescence, SAH detection, recombinant enzyme; activity change, negative = inhibition: at 57.3 µM (top of the series) unless noted; series mostly up to 57.3 µM
SMILES,"activity change, negative = inhibition",Potency
C[C@H]1O[C@@H](O[C@H]2CC[C@]3(CO)C4CC[C@]5(C)[C@@H](C6=CC(=O)OC6)CC[C@]5(O)[C@@H]4CC[C@H]3C2)[C@H](O)[C@H](O)[C@@H]1O[C@@H]1O[C@H](CO)[C@@H](O)[C@H](O)[C@H]1O (stereo partly drawn),-0.722% [at 19.1 µM],
CN(C)c1cc2c(cc1Sc1nc3c(N)nccc3n1CCNCC(C)(C)C)OCO2,-4.13%,
N#Cc1cn([C@@H]2O[C@H](CO)[C@H](O)[C@@H]2O)c2ncnc(N)c12,,38300 nM (active)

# Target: Nicotinamide N-methyltransferase (Homo sapiens) (UniProt P40261)
# Assay: as above
# Settings: MTase-Glo luminescence, SAH detection, recombinant enzyme; measured here: NNMT max response; stronger effect = lower value
# Sequence of Nicotinamide N-methyltransferase (Homo sapiens) (P40261 whole entry, looked up): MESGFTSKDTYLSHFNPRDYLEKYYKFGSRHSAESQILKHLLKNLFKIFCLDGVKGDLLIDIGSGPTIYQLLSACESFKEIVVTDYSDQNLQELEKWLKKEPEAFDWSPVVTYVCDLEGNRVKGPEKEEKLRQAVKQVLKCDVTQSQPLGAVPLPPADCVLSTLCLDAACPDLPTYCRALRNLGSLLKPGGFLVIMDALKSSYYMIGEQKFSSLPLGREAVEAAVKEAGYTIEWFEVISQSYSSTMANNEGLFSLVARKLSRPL
row,SMILES,activity [%]
1,C[C@H]1O[C@@H](O[C@H]2CC[C@]3(CO)C4CC[C@]5(C)[C@@H](C6=CC(=O)OC6)CC[C@]5(O)[C@@H]4CC[C@H]3C2)[C@H](O)[C@H](O)[C@@H]1O[C@@H]1O[C@H](CO)[C@@H](O)[C@H](O)[C@H]1O (stereo partly drawn),-7.07
2,CN(C)c1cc2c(cc1Sc1nc3c(N)nccc3n1CCNCC(C)(C)C)OCO2,-41.4
3,N#Cc1cn([C@@H]2O[C@H](CO)[C@H](O)[C@@H]2O)c2ncnc(N)c12,-89.8

# Target: Phenylethanolamine N-methyltransferase (Homo sapiens) (UniProt P11086)
# Assay: as above
# Settings: MTase-Glo luminescence, SAH detection, recombinant enzyme; measured here: PNMT max response; stronger effect = lower value
# Sequence of Phenylethanolamine N-methyltransferase (Homo sapiens) (P11086 whole entry, looked up): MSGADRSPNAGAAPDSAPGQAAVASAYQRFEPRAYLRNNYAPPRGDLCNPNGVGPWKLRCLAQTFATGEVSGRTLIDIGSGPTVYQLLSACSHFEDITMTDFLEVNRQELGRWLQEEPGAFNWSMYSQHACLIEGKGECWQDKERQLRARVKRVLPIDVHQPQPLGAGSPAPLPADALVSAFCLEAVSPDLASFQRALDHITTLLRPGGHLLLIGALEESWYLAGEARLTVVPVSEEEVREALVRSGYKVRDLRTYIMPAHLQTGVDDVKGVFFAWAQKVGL
row,SMILES,activity [%]
1,C[C@H]1O[C@@H](O[C@H]2CC[C@]3(CO)C4CC[C@]5(C)[C@@H](C6=CC(=O)OC6)CC[C@]5(O)[C@@H]4CC[C@H]3C2)[C@H](O)[C@H](O)[C@@H]1O[C@@H]1O[C@H](CO)[C@@H](O)[C@H](O)[C@H]1O (stereo partly drawn),-1.28
2,CN(C)c1cc2c(cc1Sc1nc3c(N)nccc3n1CCNCC(C)(C)C)OCO2,-0.0762
3,N#Cc1cn([C@@H]2O[C@H](CO)[C@H](O)[C@@H]2O)c2ncnc(N)c12,-99.9

# Target: Glutathione peroxidase 1 (Homo sapiens) (UniProt P07203)
# Assay: Primary qHTS Assay for Inhibitors of Recombinant Selenoprotein Glutathione Peroxidase 1 (GPX1) (AID 1845191); also: nearly all actives have a fitted effect of over 65% in size; as to activity, negative = inhibition: % is scaled to controls: 0 for no effect and ±100 for the full control effect
# Settings: recombinant GPX1, GR-coupled NADPH fluorescence, 15 min; series mostly up to 48.8 µM; activity, negative = inhibition: at the top concentration
# In short: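 GPX1 10 nM, GR 100 nM, GSH 1 mM, NADPH 0.5 mM, CHP 0.5 mM (final). 30-min cpd preincubation, RT. Ex340/Em450 read t=0, t=15 min.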
# Sequence of Glutathione peroxidase 1 (Homo sapiens) (P07203 whole entry, looked up): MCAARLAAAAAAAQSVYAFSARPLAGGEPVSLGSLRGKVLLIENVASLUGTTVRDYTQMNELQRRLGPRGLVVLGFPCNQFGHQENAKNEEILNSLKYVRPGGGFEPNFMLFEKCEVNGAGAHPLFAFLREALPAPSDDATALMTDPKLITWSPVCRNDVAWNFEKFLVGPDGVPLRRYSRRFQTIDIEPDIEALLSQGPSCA
SMILES,outcome,"activity, negative = inhibition"
CC(=O)O[C@@H]1[C@@H](O)[C@H]2O[C@@H]3C=C(C)[C@@H](O)C[C@]3(CO)[C@]1(C)[C@]21CO1,inactive [at 27.7 µM],
COc1cc2c(c(OC)c1OC)-c1ccc(SC)c(=O)cc1[C@@H](NC(C)=O)CC2,,-8.39% (inactive)
C=C1[C@@H](C)[C@H]2[C@H](Cc3ccccc3)NC(=O)[C@]23[C@H](OC(C)=O)/C=C/[C@](C)(O)C(=O)[C@@H](C)C/C=C/[C@H]3[C@@H]1O,inactive,
C[C@@H]1C[C@@H](O)[C@]2(O)O[C@@H]3C[C@@]4(C=O)C(CC[C@@H]5C4CC[C@]4(C)[C@@](O)(C6=CC(=O)OC6)CC[C@]54O)C[C@H]3OC2O1 (stereo partly drawn),,-14.8% [at 27.7 µM] (inactive)
CC(=O)OC[C@]12C[C@H](OC(=O)CC(C)C)C(C)=C[C@H]1O[C@@H]1[C@H](O)[C@@H](OC(C)=O)[C@@]2(C)[C@@]12CO2,,0.0777% [at 27.7 µM] (inactive)
CC[C@H](C)[C@H](NC(=O)[C@H]1CCCCN1C)C(=O)N(COC(=O)CC(C)C)[C@H](C[C@@H](OC(C)=O)c1nc(C(=O)N[C@@H](Cc2ccc(O)cc2)C[C@H](C)C(=O)O)cs1)C(C)C,,-5.19% [at 1.09 µM] (inactive)
CN[C@@H]1C[C@H]2O[C@@](C)([C@@H]1OC)n1c3ccccc3c3c4c(c5c6ccccc6n2c5c31)C(=O)NC4,inactive,
CC1=C[C@H]2O[C@@H]3C[C@H]4OC(=O)/C=C/C=C/C(=O)OCC/C(C)=C/C(=O)OC[C@@]2(CC1)[C@]4(C)[C@]31CO1,inactive [at 27.7 µM],
CC(=O)OC[C@]12C[C@H](OC(=O)CC(C)C)C(C)=C[C@H]1O[C@@H]1[C@H](O)[C@@H](O)[C@@]2(C)[C@]12CO2,inactive [at 27.7 µM],
CC(=O)OC[C@]12C[C@H](OC(=O)CC(C)C)C(C)=C[C@H]1O[C@@H]1[C@H](O)C[C@@]2(C)[C@]12CO2,inactive [at 27.7 µM],
COC1CC(O[C@H]2CC[C@]3(C)C4CC[C@]5(C)[C@@H](C6=CC(=O)OC6)[C@@H](OC(C)=O)C[C@]5(O)C4CC[C@@H]3C2)OC(C)C1O[C@@H]1O[C@H](CO)[C@@H](O)[C@H](O)[C@H]1O (stereo partly drawn),inactive [at 15.3 µM],
Cc1c(Cl)c(OCC(=O)N2CCN(C)CC2)nc2sc(C(=O)NC3CC3)c(N)c12,,-20.1% (inactive)
CO[C@H]1[C@H](O)[C@H](O[C@H]2CC[C@]3(C=O)C4CC[C@]5(C)[C@H](C6=CC(=O)OC6)CC[C@]5(O)C4CC[C@@H]3C2)O[C@@H](C)[C@@H]1O (stereo partly drawn),,-9.48% [at 27.7 µM] (inactive)
C[C@H]1O[C@@H](O[C@H]2CC[C@]3(C=O)C4CC[C@]5(C)[C@@H](C6=CC(=O)OC6)CC[C@]5(O)[C@@H]4CC[C@]3(O)C2)C[C@@H](O)[C@@H]1O (stereo partly drawn),inactive [at 27.7 µM],
COC1CC(O[C@H]2CC[C@]3(C=O)C4CC[C@]5(C)[C@@H](C6=CC(=O)OC6)CC[C@]5(O)[C@@H]4CC[C@@H]3C2)OC(C)C1O[C@@H]1O[C@H](CO)[C@@H](O[C@@H]2O[C@H](CO)[C@@H](O)[C@H](O)[C@H]2O)[C@H](O)[C@H]1O (stereo partly drawn),,-12.9% [at 15.3 µM] (inactive)
C[C@]12CC[C@H](O)C[C@H]1CC[C@@H]1[C@@H]2[C@H](O)C[C@]2(C)[C@@H](c3ccc(=O)oc3)CC[C@]12O,,-4.17% (inactive)
C[C@H]1O[C@@H](O[C@H]2CC[C@]3(CO)C4CC[C@]5(C)[C@@H](C6=CC(=O)OC6)CC[C@]5(O)[C@@H]4CC[C@H]3C2)[C@H](O)[C@H](O)[C@@H]1O[C@@H]1O[C@H](CO)[C@@H](O)[C@H](O)[C@H]1O (stereo partly drawn),inactive [at 15.3 µM],

SMILES,outcome,"activity, negative = inhibition"
CC1=C[C@H]2O[C@@H]3[C@H](O)[C@@H](O)[C@](C)([C@@]2(CO)C[C@@H]1O)[C@]31CO1,,-10.3% (inactive)
C[C@H]1O[C@@H](n2cnc3c(N)ncnc32)C[C@@H]1O,inactive,
OCc1nnc2n1-c1ccc(Cl)cc1C(c1ccccc1Cl)=NC2,,-7.67% (inactive)
CC[C@H]1C2CC3[C@@H]4N(C)c5ccccc5[C@]45C[C@@H]([C@H]2[C@H]5O)N3[C@@H]1O,,-12.5% [at 27.7 µM] (inactive)
CO[C@@H]1C[C@H](O[C@H]2CC[C@@]3(C)C(CCC4C3CC[C@]3(C)[C@@H](C5=CC(=O)OC5)[C@@H](OC(C)=O)CC43O)C2)O[C@H](C)[C@@H]1O[C@H]1O[C@H](CO[C@@H]2O[C@H](CO)[C@@H](O)[C@H](O)[C@H]2O)[C@@H](O)[C@H](O)[C@H]1O (stereo partly drawn),,-9.2% [at 15.3 µM] (inactive)
CC[C@@]1(O)C(=O)OCc2c1cc1n(c2=O)Cc2cc3c(OC)cccc3nc2-1,,-24.5% [at 27.7 µM] (inactive)
CC1=CC2OC3[C@H](O)C[C@@](C)([C@]34CO4)[C@@]2(CO)[C@H](O)C1=O (stereo partly drawn),inactive,
CC(=O)O[C@H]1CC[C@@]2(CI)C(=CC[C@@H]3[C@@H]2CC[C@]2(C)C(=O)CC[C@@H]32)C1,,2.74% (inactive)
C=C1[C@@H](C)[C@H]2[C@H](Cc3ccccc3)NC(=O)[C@]23OC(=O)/C=C/C(=O)CCC[C@@H](C)C/C=C/[C@H]3[C@@H]1O,,3.16% (inactive)
C[C@H](CCC(=O)O)C[C@H](C)C[C@H](C)C(=O)/C=C(\O)[C@H](C)C[C@H](C)C/C=C/[C@@H](C)[C@@H](O)[C@@H](C)[C@@H](O)C[C@@H]1CC[C@@](C)([C@H]2CC[C@@](C)([C@@H](C)O)O2)O1,,-14.9% [at 27.7 µM] (inactive)
C[C@H]1C/C=C/[C@H]2[C@@H]3O[C@]3(C)[C@@H](C)[C@H]3[C@H](Cc4ccccc4)NC(=O)[C@]32OC(=O)O/C=C/[C@@](C)(O)C1=O,,4.8% [at 27.7 µM] (inactive)
N#CC(O[C@@H]1O[C@H](CO)[C@@H](O)[C@H](O)[C@H]1O)c1ccccc1 (stereo partly drawn),,0.866% (inactive)
COC1CC(O[C@H]2CC[C@]3(C)C4CC[C@]5(C)[C@@H](C6=CC(=O)OC6)[C@@H](OC(C)=O)C[C@]5(O)C4CC[C@@H]3C2)OC(C)C1O (stereo partly drawn),,-10% [at 27.7 µM] (inactive)
CC(=O)O[C@H]1CN2CCC1CC2,,-2.94% (inactive)
CC(=O)OC[C@]12C[C@H](O)C(C)=C[C@H]1O[C@@H]1[C@H](O)[C@@H](OC(C)=O)[C@@]2(C)[C@]12CO2,inactive [at 27.7 µM],
CC1=CC(=O)[C@@H](O)[C@]2(C)C3[C@@H](O)[C@@H]4OC(=O)[C@@H]([C@H]4C)[C@]3(C)C(=O)C[C@@H]12 (stereo partly drawn),inactive [at 27.7 µM],
CC[C@@H]1C[C@H]2CC[C@H](O2)[C@H](C)C(=O)O[C@@H](C)C[C@@H]2CC[C@@H](O2)[C@@H](C)C(=O)O[C@H](CC)C[C@H]2CC[C@H](O2)[C@H](C)C(=O)O[C@@H](C)C[C@@H]2CC[C@@H](O2)[C@@H](C)C(=O)O1,,-5.54% [at 15.3 µM] (inactive)
